Assays:
Type in all cases: functional
Plasmodium falciparum [1] = assay: GSK_TCMDC: Inhibition of Plasmodium falciparum 3D7 in whole red blood cells, using parasite LDH activity as an index of growth. Test compounds present at 2uM
Plasmodium falciparum [2] = assay: GSK_TCMDC: Inhibition of Plasmodium falciparum Dd2 in whole red blood cells, using parasite LDH activity as an index of growth. Test compounds present at 2uM
HepG2 = assay: GSK_TCMDC: Percent inhibition of human HepG2 cell line. Test compounds present at 10uM.

SMILES	Inhibition (Plasmodium falciparum [1])	Inhibition (Plasmodium falciparum [2])	Inhibition (HepG2)
O=C(Cn1c(CCc2cccc(F)c2F)cc(=O)c2cccnc21)N(CCCn1ccnc1)Cc1ccc(-c2ccc(C(F)(F)F)cc2)cc1	96%	47%	38%
C[C@@H](CC1CCCCC1)OC(=O)N[C@H]1CCN(C#N)C1	95%	83%	7%
Cc1ccccc1C1CCN(C2CCC(NC(=O)C3=Cc4ccccc4OC3)CC2)CC1 (stereo not drawn)	91%	15%	26%
COCCNCc1cccc(-c2ccccc2CN(C(=O)c2ccc3c(c2)OCO3)c2ccc(OC)cc2)c1.O=C(O)C(F)(F)F	90%	46%	6%
CC(C)N1CCC(NCc2ccc(-c3ccc(Cl)cc3)cc2)CC1	99%	48%	50%
CC1(C)N=C(N)N=C(N)N1c1ccc(I)cc1.Cl	92%	1%	16%
Cc1[nH]c(CNCCCNc2cc(=O)c3ccccc3[nH]2)c(Br)c1Br	91%	47%	0%
Fc1ccc2[nH]c(-c3ccc(-c4ccc(CNCc5ccccc5)cc4)cc3)nc2c1.O=C(O)C(F)(F)F	100%	94%	35%
CCOC(=O)C(C)(C)Oc1ccc(C(=C2CC(C)(C)CC(C)(C)C2)c2ccc(O)cc2)cc1	92%	78%	0%
CCOC(=O)c1ccc(NC(=O)N[C@@H](Cc2ccccc2)C(=O)NC2CCN(Cc3ccc(O)c(OC)c3)C2)cc1 (stereo partly drawn)	88%	0%	0%
CC(=O)c1ccc2c(c1)C(NC(=O)c1cccc(Cl)c1Cl)C(CO)C(C)(C)O2 (stereo not drawn)	99%	44%	5%
CCCCCCCC1CC(CC(=O)Nc2ccnc3ccc(OC)cc23)CN1C(=O)OC(C)(C)C (stereo not drawn)	100%	34%	1%
CN1CCN(c2ccnc3ccc(NC(=O)Nc4ccc(Cl)c(Cl)c4)cc23)CC1	97%	17%	0%
CC(=O)Nc1ccc(CN2CCC(NC(=O)c3ccc(-c4ccc(N(C)C)cc4)s3)CC2)cc1.O=C(O)C(F)(F)F	100%	57%	20%
Fc1cccc(COc2ccc(Nc3ncnc4sc(C#CCNC5CCC5)cc34)cc2Cl)c1	100%	73%	15%
CCc1c(CCNCCCCCCNCCc2ccc([N+](=O)[O-])cc2)ccc(OC)c1OC.Cl	100%	2%	35%
COc1ccc(CNCc2ccc(F)cc2)cc1-c1ccc(OC)c(S(=O)(=O)NCCN2CCCC2)c1.O=C(O)C(F)(F)F	100%	88%	24%
Cc1cccc2nc(-c3ccc(-c4cccc(NC(=O)Nc5ccc6c(c5)OCO6)c4)cc3)[nH]c12	100%	39%	28%
CC[C@H](C)CNC(=O)c1cncc(-c2cccc(CNC3Cc4ccccc4C3)c2)c1.O=C(O)C(F)(F)F	100%	76%	5%
COc1ccc(NC(=O)[C@H](C)Nc2cc(C)nc(NCC3CCCCC3)n2)cc1.O=C(O)C(F)(F)F	92%	13%	12%
OC(c1ccc(Cl)cc1)(c1ccc(Cl)cc1)C(c1ccc(Cl)cc1)n1ccnc1 (stereo not drawn)	100%	100%	15%

SMILES	Inhibition (Plasmodium falciparum [1])	Inhibition (Plasmodium falciparum [2])	Inhibition (HepG2)
Cc1cccc2[nH]c(-c3cc(-c4cccc(Cl)c4)cnc3N)nc12.O=C(O)C(F)(F)F	100%	99%	32%
Cc1nnc2c(NC(=O)NC3CCCC3)cc3ccc(-c4cccc(CN5CCN(C)CC5)c4)cc3n12	91%	68%	54%
COc1ccc(/C=C/C(=O)Nc2ccc(-c3ccncc3)cc2)cc1CCCN(C)C.O=C(O)/C=C\C(=O)O	100%	86%	3%
Nc1nonc1-c1nc2c(-c3cccc(Cl)c3)nccc2n1CCCNC(=O)Cc1ccc(Cl)cc1	94%	92%	0%
O=C(NCc1cccs1)[C@H](Cc1ccccc1)Nc1ccnc(NCC2CCCCC2)n1.O=C(O)C(F)(F)F	83%	67%	5%
Cc1cc(Br)cnc1CCCCNc1cc(=O)c2ccccc2[nH]1.Cl	91%	64%	0%
Nc1nc(N)c2c(ccc3c2ccn3Cc2ccc(Cl)cc2)n1	100%	99%	100%
Cc1cc(C)c2cc(CNCCCNc3nc4ccccc4[nH]3)[nH]c2c1	100%	0%	32%
CCCc1cn2c3c(cc(C(=O)N[C@@H](Cc4ccccc4)[C@H](O)CNC4CCCCC4)cc13)N(C)S(=O)(=O)CC2.O=CO	99%	98%	3%
Cn1ccnc1CNC(=O)c1ccc(-c2cccc(-c3nc4cc(C(F)(F)F)ccc4[nH]3)c2)cc1	100%	80%	20%
O=C(/C=C/c1ccc(Cl)c(Cl)c1)NCCCCCN1CCC(c2c[nH]c3cc(O)ccc23)CC1	100%	2%	32%
COc1ccc(Nc2nc(=Nc3ccccc3)nc(NN=Cc3cc(Cl)ccc3O)[nH]2)cc1	100%	10%	55%
CC(C)Cc1ccc(N2CCN(CCCCNC(=O)c3ccc(NC(=O)c4cc(C(F)(F)F)cc(C(F)(F)F)c4)cc3)CC2)cc1	100%	100%	15%
COc1ccccc1NC(=O)Nc1cccc(-c2ccc(-c3nc4cc(C(F)(F)F)ccc4[nH]3)cc2)c1	100%	76%	28%
CN1CCc2ccc(NC(=O)Nc3ccc(-c4ccccc4)cc3)cc2C1	90%	45%	24%
O=c1cc(NCCC(CNCc2cc3ccccc3o2)NCc2cc(Br)cc(Br)c2)[nH]c2ccccc12 (stereo not drawn)	100%	94%	6%
CC(=O)c1cccc(NC(=O)NC2CCN(c3ccnc(Nc4ccc(F)cc4)n3)C2)c1 (stereo not drawn)	99%	94%	10%
O=C(Nc1cccc(CN2CCCN(Cc3ccc4c(c3)OCO4)CC2)c1)c1ccc(Cl)c(Cl)c1.O=C(O)C(F)(F)F	92%	10%	34%
COc1ccc(CNC2CCN(C)CC2)cc1-c1ccc(S(=O)(=O)NCC2CCCO2)s1.O=C(O)C(F)(F)F (stereo not drawn)	95%	18%	18%
CCc1c(C)nc(-n2nc(C)cc2NC(=O)c2ccc(OC)cc2OC)[nH]c1=O	96%	57%	42%
CN1CCCC(CN2CCN(Cc3cccc(-c4csc(-c5nc6ccccc6[nH]5)c4)c3)CC2)C1.O=C(O)C(F)(F)F (stereo not drawn)	100%	100%	65%

SMILES	Inhibition (Plasmodium falciparum [1])	Inhibition (Plasmodium falciparum [2])	Inhibition (HepG2)
CCCCOP(=O)(COc1ccc(CCN(CC(O)COc2cccc3[nH]c4ccccc4c23)CC(O)COc2cccc3[nH]c4ccccc4c23)cc1)C1CCCCC1 (stereo not drawn)	89%	92%	7%
O=C(/C=C/c1ccc([N+](=O)[O-])cc1)N1CCC(NS(=O)(=O)c2cccc(C(F)(F)F)c2)CC1	94%	8%	0%
Cc1cc(C2NC(=O)c3ccccc3N2)c(C)n1-c1ccc2c(c1)OCO2 (stereo not drawn)	86%	85%	13%
O=C(O)C(F)(F)F.c1cc(CN2CCC(CCN3CCCCC3)CC2)cc(-c2csc(-c3nc4ccccc4[nH]3)c2)c1	99%	99%	89%
N=C(N)NN=Cc1ccccc1OCc1ccccc1Cl	100%	30%	14%
Cl.N=c1n(CCN2CCCCC2)c2ccccc2n1CC(O)c1ccc(Cl)c(Cl)c1 (stereo not drawn)	97%	97%	50%
Cc1cc(CNCCCCCCCNCc2ccc(Cl)cc2)ccc1O	97%	0%	13%
COc1ccc(C2CC(c3ccccc3O)=NN2C(=O)c2ccco2)cc1OC (stereo not drawn)	96%	68%	11%
O=C(Cc1cccc(O)c1)NCC(Cc1ccc(O)cc1)c1ccccc1 (stereo not drawn)	91%	97%	0%
Br.CCCCCCCN(CCCCCCC)CCNc1cc(C)nc2ccccc12	89%	31%	39%
COc1cc(NC2=C(c3ccccc3)C(=O)c3ccccc32)ccn1	96%	96%	7%
CC(C)[C@@H](NC(=O)NC1CCC(CCN2C3CCC2CC(OC(=O)C(CO)c2ccccc2)C3)CC1)C(O)(c1ccccc1)c1ccccc1 (stereo partly drawn)	96%	56%	19%
Cc1cc(=NN=Cc2ccccc2Cl)c2cc(C(F)(F)F)ccc2[nH]1	100%	75%	0%
CCN(CC)CCCC(C)Nc1c(-c2ccc(OC)cc2)cnc2ccccc12 (stereo not drawn)	93%	38%	3%
Fc1ccc2[nH]c(-c3cccc(-c4ccc(CNCCc5ccncc5)cc4)c3)nc2c1.O=C(O)C(F)(F)F	99%	100%	44%
O=C(Nc1ccc(Oc2ccccc2)cc1)N(CCN1CCCC1)Cc1ccc(-c2ccc(CN3CCNCC3)cc2)cc1.O=C(O)C(F)(F)F	88%	90%	48%
CCn1cc(-c2cc(C(=O)Nc3ccc(OC)cc3C)c3ccccc3n2)c(C)n1	97%	100%	0%
CCN(CC)CCNc1c2ccc(Cl)cc2nc2ccc(OC)nc12.Cl	100%	99%	20%
CN(C)CCCOC(=O)c1cc2cc(-c3ccccc3)ccc2n1S(=O)(=O)Cc1ccccc1.Cl	100%	70%	13%
